Experiments:
Test in all cases: log2 ratio of Biotin-Ahx-Ub-VS probe labelling (fragment/DMSO); higher = less target engagement (more negative = stronger competition), active = hit call of the paper (q ≤ 0.05, log2 ratio ≤ -1)
Settings in all cases: compound concentration: 200 uM; treatment time: 3 h
[1] = target: T1, USP42 (UniProt Q9H9J4)
T1 sequence (whole entry): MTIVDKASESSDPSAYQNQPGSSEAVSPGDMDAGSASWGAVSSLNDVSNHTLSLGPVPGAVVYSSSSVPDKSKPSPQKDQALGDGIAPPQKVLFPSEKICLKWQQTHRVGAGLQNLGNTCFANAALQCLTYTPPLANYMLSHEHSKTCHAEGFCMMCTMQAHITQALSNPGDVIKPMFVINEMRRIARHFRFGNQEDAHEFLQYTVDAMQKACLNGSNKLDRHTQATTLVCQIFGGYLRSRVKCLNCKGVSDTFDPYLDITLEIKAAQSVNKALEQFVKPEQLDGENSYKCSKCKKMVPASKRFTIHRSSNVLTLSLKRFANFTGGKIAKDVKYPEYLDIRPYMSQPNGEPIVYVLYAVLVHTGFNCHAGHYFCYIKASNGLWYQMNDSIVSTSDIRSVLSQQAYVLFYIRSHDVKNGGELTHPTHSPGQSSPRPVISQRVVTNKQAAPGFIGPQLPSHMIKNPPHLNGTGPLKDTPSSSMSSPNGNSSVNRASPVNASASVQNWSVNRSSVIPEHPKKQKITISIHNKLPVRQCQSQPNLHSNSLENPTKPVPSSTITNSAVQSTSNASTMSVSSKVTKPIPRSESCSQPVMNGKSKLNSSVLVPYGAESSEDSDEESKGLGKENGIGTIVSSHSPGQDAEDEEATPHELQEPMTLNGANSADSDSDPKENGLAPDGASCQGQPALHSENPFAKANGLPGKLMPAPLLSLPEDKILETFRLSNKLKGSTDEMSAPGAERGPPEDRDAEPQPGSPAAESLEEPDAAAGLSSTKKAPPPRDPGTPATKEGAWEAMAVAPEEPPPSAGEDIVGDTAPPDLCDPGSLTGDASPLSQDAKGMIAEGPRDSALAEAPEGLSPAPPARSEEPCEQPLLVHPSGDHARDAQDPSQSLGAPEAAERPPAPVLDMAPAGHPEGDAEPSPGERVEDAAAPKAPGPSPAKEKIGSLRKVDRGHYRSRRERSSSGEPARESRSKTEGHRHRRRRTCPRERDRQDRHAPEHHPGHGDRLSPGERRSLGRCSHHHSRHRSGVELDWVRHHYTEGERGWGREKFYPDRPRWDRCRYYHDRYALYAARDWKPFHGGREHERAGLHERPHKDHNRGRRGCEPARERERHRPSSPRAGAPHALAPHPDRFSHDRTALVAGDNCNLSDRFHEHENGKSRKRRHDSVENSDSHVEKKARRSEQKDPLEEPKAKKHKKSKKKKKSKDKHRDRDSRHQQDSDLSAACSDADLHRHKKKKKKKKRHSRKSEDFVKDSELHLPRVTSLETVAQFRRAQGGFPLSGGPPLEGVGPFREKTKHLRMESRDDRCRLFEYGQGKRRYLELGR
Summary of the method: (§1)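 Using Biotin-Ahx-Ub-VS at 0.5 µM final for 1 h, DUBs were labelled in HEK293T lysate (495 µg per sample) that had first been treated in triplicate with fragment at 200 µM or vehicle for 3 h. NeutrAvidin enrichment, LysC and trypsin digestion and diaPASEF LC-MS/MS followed. Spectronaut label-free quantities were global-median-normalised. Values are average log2 fragment/vehicle ratios by unpaired t-test, using proteins with ≥2 unique peptides.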

[2] = target: USP46 (UniProt P62068)
Summary of the method: as §1

[3] = target: T2, USP47 (UniProt Q96K76)
T2 sequence (whole entry): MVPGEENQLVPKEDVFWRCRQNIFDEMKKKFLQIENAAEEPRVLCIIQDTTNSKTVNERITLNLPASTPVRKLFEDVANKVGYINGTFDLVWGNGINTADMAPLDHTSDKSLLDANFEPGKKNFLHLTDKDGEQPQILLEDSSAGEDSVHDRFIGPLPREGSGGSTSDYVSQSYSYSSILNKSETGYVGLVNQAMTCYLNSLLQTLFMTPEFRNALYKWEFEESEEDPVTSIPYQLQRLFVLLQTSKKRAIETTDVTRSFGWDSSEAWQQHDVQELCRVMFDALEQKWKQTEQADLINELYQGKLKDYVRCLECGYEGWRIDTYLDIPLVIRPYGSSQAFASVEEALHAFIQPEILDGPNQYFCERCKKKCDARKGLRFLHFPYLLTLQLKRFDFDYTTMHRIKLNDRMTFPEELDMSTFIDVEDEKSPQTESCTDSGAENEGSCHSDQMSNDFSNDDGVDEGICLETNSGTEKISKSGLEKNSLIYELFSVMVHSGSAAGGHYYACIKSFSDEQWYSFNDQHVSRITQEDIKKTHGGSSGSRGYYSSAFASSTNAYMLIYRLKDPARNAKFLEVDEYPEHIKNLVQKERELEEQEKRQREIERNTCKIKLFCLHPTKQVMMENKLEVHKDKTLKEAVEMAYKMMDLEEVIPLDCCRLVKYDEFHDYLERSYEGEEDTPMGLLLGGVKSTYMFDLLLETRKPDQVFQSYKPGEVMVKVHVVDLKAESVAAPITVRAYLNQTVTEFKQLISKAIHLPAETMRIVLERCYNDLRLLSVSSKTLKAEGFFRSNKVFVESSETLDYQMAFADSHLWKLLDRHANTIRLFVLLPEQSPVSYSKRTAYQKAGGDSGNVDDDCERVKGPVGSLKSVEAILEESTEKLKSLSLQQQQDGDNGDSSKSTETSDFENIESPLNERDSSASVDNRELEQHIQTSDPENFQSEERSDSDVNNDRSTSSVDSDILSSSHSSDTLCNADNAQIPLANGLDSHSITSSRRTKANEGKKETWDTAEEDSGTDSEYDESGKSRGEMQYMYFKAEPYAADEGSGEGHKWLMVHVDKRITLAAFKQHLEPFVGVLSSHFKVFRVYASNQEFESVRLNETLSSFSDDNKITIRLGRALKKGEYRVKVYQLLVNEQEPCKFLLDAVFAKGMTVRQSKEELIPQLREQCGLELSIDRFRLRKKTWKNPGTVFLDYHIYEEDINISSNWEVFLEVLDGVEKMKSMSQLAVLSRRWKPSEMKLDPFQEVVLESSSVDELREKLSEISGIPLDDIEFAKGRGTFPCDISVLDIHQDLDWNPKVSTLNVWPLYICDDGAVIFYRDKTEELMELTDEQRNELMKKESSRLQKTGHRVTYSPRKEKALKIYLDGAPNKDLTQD
Summary of the method: as §1

[4] = target: T3, USP48 (UniProt Q86UV5)
T3 sequence (whole entry): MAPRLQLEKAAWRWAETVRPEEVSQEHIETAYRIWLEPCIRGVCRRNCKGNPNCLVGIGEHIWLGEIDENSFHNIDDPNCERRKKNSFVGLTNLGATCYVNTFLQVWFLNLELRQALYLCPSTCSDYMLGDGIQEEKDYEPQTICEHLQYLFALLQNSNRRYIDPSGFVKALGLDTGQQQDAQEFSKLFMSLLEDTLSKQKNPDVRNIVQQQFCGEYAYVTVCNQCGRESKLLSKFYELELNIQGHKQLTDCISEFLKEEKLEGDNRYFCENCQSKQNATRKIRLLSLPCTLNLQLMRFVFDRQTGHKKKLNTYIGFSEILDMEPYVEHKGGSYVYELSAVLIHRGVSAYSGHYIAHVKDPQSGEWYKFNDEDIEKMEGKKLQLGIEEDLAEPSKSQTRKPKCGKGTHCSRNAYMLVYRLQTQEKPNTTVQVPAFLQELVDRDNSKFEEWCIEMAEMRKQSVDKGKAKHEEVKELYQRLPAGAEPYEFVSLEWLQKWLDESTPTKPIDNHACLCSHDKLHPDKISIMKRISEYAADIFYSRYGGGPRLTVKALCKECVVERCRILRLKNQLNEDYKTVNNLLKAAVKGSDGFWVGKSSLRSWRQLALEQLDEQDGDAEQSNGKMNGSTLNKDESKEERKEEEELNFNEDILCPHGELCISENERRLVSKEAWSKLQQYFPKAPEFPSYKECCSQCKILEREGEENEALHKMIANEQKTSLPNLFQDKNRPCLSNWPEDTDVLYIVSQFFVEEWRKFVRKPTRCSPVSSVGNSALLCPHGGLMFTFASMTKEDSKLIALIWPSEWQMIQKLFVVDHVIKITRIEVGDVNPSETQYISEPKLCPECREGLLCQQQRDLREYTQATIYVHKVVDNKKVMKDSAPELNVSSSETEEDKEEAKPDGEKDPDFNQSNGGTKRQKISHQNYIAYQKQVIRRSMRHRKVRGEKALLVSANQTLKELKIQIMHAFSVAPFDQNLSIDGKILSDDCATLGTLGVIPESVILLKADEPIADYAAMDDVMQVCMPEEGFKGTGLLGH
Summary of the method: as §1

[5] = target: T4, USP5 (UniProt P45974)
T4 sequence (whole entry): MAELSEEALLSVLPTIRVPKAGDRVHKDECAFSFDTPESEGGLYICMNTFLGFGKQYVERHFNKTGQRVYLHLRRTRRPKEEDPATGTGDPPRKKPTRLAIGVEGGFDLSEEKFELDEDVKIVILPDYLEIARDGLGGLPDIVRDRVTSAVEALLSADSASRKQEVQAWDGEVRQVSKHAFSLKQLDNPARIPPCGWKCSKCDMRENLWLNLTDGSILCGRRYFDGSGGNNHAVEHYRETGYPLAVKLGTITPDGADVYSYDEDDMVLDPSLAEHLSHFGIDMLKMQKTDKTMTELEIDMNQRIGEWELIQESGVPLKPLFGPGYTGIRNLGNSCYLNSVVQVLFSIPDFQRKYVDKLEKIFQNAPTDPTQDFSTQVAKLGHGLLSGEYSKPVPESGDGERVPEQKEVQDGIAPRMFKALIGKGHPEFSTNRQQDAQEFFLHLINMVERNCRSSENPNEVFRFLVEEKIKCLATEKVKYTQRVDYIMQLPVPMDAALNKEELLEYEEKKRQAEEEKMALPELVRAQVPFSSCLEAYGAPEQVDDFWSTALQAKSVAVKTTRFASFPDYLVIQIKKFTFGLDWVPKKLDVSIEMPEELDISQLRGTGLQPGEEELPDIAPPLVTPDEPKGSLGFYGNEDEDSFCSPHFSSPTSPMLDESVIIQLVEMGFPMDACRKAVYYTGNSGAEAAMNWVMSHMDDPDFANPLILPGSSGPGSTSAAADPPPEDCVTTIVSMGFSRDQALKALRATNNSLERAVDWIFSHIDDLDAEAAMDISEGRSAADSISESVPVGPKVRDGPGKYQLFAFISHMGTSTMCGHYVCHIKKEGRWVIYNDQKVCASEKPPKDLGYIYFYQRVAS
Summary of the method: as §1

[6] = target: USP54 (UniProt Q70EL1)
Summary of the method: as §1

[7] = target: USP7 (UniProt Q93009)
Summary of the method: as §1

[8] = target: T5, USP8 (UniProt P40818)
T5 sequence (whole entry): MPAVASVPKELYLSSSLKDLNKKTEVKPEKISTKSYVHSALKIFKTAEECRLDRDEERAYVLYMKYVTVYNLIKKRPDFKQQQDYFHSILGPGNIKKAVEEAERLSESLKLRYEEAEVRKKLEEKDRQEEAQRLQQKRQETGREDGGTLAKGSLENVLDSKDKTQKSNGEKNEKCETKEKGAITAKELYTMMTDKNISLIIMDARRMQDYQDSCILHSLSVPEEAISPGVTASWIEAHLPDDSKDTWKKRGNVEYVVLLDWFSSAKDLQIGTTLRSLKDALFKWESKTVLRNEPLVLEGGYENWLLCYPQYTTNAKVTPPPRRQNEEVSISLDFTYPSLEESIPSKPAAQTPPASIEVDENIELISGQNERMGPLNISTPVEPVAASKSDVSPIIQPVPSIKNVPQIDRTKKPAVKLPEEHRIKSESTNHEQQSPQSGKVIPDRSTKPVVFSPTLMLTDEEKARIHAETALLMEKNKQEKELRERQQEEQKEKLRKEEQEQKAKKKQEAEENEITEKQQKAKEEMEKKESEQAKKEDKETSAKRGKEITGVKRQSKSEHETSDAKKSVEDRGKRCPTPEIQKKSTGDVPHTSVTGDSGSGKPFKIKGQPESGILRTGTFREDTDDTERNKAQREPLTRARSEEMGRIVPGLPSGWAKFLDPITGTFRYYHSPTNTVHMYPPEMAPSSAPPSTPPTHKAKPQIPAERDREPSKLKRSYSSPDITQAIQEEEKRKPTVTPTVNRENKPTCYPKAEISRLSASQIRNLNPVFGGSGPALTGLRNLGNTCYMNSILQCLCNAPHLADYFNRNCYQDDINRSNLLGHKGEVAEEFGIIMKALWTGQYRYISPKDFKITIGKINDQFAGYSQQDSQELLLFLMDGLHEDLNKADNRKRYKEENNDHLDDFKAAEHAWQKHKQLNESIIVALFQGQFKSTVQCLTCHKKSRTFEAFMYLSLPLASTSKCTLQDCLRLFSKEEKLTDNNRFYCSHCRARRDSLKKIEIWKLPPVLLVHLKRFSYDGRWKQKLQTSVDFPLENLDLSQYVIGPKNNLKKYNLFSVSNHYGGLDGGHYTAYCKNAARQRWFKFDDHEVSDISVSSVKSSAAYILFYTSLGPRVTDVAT
Summary of the method: as §1

Measured: log2 ratio of Biotin-Ahx-Ub-VS probe labelling

Sequence of USP46 (P62068 whole entry): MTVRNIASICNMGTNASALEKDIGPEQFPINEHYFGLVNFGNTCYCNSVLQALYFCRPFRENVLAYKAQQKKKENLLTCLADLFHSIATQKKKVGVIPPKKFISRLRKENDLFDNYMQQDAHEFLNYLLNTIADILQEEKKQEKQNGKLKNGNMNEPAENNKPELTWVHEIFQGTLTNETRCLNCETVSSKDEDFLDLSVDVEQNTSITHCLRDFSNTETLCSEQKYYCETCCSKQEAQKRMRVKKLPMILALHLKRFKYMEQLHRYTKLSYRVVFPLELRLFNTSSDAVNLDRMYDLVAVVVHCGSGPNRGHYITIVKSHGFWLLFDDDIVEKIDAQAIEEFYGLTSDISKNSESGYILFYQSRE
Sequence of USP7 (Q93009 whole entry, looked up): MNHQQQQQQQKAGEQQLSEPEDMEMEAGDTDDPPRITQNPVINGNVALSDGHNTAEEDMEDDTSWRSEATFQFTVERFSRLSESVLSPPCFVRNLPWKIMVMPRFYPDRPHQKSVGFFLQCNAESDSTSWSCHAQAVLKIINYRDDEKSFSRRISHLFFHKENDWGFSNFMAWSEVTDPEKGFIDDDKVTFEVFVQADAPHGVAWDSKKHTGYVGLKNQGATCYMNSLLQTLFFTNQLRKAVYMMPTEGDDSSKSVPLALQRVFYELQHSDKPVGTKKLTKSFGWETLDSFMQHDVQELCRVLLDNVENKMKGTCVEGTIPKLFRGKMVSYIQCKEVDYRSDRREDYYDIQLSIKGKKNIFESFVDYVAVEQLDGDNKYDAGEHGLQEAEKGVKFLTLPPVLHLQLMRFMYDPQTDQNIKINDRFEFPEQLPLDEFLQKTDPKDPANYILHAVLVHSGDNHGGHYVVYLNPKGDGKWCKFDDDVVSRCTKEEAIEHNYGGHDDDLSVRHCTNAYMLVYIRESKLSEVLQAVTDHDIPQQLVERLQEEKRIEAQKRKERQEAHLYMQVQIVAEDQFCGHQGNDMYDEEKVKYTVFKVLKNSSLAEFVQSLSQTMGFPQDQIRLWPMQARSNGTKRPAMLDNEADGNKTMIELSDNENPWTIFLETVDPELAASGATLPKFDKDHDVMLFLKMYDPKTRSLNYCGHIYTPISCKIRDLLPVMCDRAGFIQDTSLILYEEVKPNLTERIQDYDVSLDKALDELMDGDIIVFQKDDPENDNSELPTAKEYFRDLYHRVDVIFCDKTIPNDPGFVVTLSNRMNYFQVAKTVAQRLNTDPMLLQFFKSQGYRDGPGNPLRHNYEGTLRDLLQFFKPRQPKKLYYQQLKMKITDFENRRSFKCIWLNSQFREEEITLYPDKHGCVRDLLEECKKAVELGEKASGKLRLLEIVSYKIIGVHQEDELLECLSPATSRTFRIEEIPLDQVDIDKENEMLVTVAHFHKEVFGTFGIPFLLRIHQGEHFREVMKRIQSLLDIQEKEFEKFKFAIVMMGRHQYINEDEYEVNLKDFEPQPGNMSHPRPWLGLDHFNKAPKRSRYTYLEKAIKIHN
Sequence of USP54 (Q70EL1 whole entry): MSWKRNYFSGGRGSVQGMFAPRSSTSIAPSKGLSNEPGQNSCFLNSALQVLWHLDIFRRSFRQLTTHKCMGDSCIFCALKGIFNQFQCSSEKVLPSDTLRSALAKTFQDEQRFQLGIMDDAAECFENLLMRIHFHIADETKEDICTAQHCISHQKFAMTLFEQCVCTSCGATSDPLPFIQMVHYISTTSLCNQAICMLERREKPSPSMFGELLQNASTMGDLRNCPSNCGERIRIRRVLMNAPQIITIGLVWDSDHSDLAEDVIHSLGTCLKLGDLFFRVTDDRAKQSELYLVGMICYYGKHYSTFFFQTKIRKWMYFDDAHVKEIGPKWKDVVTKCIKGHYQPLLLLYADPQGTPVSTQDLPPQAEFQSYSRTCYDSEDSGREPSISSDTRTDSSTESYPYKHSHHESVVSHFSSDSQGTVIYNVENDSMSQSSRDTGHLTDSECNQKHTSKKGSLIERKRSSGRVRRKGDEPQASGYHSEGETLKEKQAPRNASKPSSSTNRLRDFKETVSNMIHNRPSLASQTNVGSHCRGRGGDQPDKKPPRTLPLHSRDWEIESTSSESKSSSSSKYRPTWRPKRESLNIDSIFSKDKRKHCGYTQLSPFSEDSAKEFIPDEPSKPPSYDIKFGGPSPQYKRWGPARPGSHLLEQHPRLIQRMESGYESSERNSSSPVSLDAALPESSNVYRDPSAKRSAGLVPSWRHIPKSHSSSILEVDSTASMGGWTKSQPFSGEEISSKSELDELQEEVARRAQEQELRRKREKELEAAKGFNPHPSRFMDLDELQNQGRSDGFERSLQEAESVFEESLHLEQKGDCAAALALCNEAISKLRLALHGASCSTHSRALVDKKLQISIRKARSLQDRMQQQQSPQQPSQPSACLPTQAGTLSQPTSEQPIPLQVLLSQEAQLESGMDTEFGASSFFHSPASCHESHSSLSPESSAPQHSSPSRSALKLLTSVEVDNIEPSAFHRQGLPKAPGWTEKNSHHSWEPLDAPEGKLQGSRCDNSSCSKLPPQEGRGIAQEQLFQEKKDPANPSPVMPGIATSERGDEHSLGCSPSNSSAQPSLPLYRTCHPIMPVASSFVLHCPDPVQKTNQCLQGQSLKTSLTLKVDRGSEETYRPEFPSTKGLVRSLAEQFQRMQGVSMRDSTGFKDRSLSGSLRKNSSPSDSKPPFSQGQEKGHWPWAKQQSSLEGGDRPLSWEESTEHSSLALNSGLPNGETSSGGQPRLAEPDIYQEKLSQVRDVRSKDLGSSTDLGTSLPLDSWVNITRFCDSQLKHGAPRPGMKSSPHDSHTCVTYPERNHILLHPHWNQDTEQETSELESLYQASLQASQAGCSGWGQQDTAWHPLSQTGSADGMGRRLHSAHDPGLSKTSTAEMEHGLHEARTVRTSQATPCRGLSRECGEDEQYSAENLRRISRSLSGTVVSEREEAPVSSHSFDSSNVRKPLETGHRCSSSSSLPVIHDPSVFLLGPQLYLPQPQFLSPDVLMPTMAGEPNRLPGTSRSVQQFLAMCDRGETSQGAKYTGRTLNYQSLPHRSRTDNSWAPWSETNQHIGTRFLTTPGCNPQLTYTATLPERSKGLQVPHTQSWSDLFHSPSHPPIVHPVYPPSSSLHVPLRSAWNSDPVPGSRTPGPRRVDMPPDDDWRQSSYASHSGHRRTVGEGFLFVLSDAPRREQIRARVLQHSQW

O=C(CCl)N1CCOCC1C1CC1 (stereo not drawn)
inactive: [1] -0.112 | [2] 0.00778 | [3] -0.0311 | [4] 0.0155 | [5] 0.147 | [6] 0.967 | [7] -0.145 | [8] -0.168
